# Nrf2 activator = activators of Nrf2 (ARE) signaling; AREc32 ARE-luciferase reporter (MCF7-derived line), luminescence, 24 h; Potency, µM (top dose mostly 46.1 µM), for inactives: at the top dose activation, actives largely listed as activators; hit rate 0.31% among 410,000; AID 624171; note: potency is the fitted concentration of half-maximal effect; % of control where 0% means no effect; nearly all actives have a fitted effect of over 65% in size
#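 AREc32 cells carrying an ARE-driven firefly luciferase, 1000 cells/well in OPTI-MEM with 5% FBS, dosed after overnight attachment and incubated 24 hr at 37 deg C. Steady-Glo luminescence read after 30 min at RT.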
# Glioma ERSR ind = inducers of ER stress response in human glioma cells. hit rate 0.02% among 420,000. AID 602332. U87-MG GRP78 promoter luciferase reporter, 16 h. Potency, µM, without a hit: at the top dose activation, usual class: activators; note: potency is the fitted concentration of half-maximal effect; series mostly up to about 76 µM; % of control where 0% means no effect; nearly all actives have a fitted effect of over 35% in size
#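 Stably transfected U87-MG human glioma cells carrying a GRP78-based luminescent sensor were seeded at 1000 cells/well, pin-dosed with compounds and incubated 16 h. Luciferase reagent was then added, and end-point luminescence was read after 10 min at room temperature.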
# DRD3 antagonist = D3 dopamine receptor (human) antagonism; max response, negative = inhibition, %; hit rate 2.5% among 360,000; P35462; AID 652054; D3R cells, DiscoveRx beta-arrestin luminescence, antagonist mode; active compounds read low; in the data active = max response below about -50%; inconclusive = no clear call, values can overlap the other calls; note: % is set by controls: 0 for no effect and ±100 for the full control effect
# Target sequence (P35462 whole entry, looked up): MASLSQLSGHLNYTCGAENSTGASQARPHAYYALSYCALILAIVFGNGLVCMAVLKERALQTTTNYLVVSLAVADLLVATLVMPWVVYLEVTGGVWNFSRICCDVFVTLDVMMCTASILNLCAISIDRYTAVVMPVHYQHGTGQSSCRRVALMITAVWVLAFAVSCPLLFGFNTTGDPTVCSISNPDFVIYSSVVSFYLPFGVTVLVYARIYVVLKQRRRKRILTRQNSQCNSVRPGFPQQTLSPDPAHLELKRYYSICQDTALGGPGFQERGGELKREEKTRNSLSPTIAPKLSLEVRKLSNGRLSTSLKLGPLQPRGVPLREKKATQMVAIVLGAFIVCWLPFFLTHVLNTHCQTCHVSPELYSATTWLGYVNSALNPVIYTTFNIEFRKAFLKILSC
#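 Cells expressing the human receptor were seeded at 1500 cells/well, incubated overnight at 37 degrees C in 5% CO2, then exposed to library compounds with dopamine controls for 90 minutes at 37 degrees C before luminescent detection.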
# DRD3 agonist = D3 dopamine receptor (human) agonism. max activation, %. hit rate 0.58% among 410,000. P35462. D3R DiscoveRx beta-arrestin cells, luminescence, 90 min; in the data active = max activation above about 30%; note: 0% is about no effect
#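 Cells at 1500/well, incubated overnight, then treated with pinned compounds (dopamine as control) for 90 min at 37 degrees C. DiscoveRx reagent added for 30 - 60 minutes at room temperature; luminescence read.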
# An asterisk follows results filed as active; ? = inconclusive; · = not tested or not shown; [ ] = another dose, or the depositor's remark. Most compounds without a hit are left out; they make up all but 3% or so of the library. Unless noted, calls come from the whole dose curve; as a rule, active = well fitted curve in the direction sought with a large enough effect; inconclusive = small, poorly fitted or top-dose-only effect, or another doubt; inactive = no such curve, though single readings can be large; an effect the other way counts as inactive or inconclusive.
SMILES,Nrf2 activator,Glioma ERSR ind,DRD3 antagonist,DRD3 agonist
O=C(NCc1cccc(F)c1)c1cccc2c1C(=O)c1ccc(N3CCOCC3)cc1S2(=O)=O,-1.8%,2.2%,20.6,55.9*
CCOc1ccccc1N1CCN(Cc2ccco2)CC1,0.3%,-3.5%,-23.8,-37.8
O=S(=O)(c1ccc(Cl)cc1)c1nc(-c2ccccc2F)oc1NCCCN1CCOCC1,-0.8%,-5.5%,-60.3*,-31.1
CC#CCC(C)[C@H](O)/C=C/C1[C@H](O)C[C@@H]2C/C(=C\CCCC(=O)O)C[C@H]12 (some centres not stated),·,-2.1%,·,·
Cc1ccc(-c2n[nH]c3c2C(c2ccc(C(C)(C)C)cc2)NC3=O)cc1 (configuration not stated),-0.9%,-1.5%,·,3.3
CC(C)(C)NNC(=S)Nc1ccc(S(=O)(=O)N2CCOCC2)cc1,0.2%,-5.0%,6.0,31.7*
CCN1C(=O)[C@H]2[C@@H](c3ccc(C)cc3)N3C(=O)N(c4ccc(C)cc4)C(=O)[C@@]3(Cc3ccccc3)[C@H]2C1=O,0.1%,-1.5%,42.6,48.3*
CC(NC(=S)NCCc1ccccc1)C(c1cccs1)N1CCN(Cc2ccccc2)CC1 (configuration not stated),0.2%,-0.9%,-79.4*,-12.6
COc1ccc(CN2CCC(C(=O)N(C)CCc3ccc(OC)c(OC)c3)CC2)c(OC)c1,3.9%,-3.8%,-4.6,-0.3
CC(O)(COc1ccccc1)c1ccc2c(c1)CN(Cc1ccc3nsnc3c1)CCO2 (configuration not stated),·,-3.3%,·,·
O=C(Nc1cccs1)Nc1ccccc1Cl,24.4%,?,6.4,-11.8
FC(F)(F)c1nnc(-c2ccccc2)nc1Sc1ccccc1,23.5%,-14.1%,?,-10.0
CC(N)COC(=O)C(CCCCN)NC(=O)Cc1c(-c2ccc3ccccc3c2)[nH]c2c1ccc1ccccc12 (configuration not stated),·,0.8%,·,·
S=C(NCCC(c1ccccc1)c1ccccc1)Nc1cccc(Cl)c1,8.3%,-5.2%,2.7,-2.6
CCOc1ccccc1-c1c2cc(O)c(=O)cc-2oc2cc(O)c(O)cc12,-1.4%,-6.6%,-58.3*,-15.2
c1ccc(Cn2c(CNc3nc4ccccc4n3CCN3CCOCC3)nc3ccccc32)cc1,-0.8%,-3.2%,-54.2*,-13.1
COc1ccc(CN2CCN(Cc3ccc4ccccc4c3)CC2)cc1OC,-0.1%,-2.9%,-75.9*,-48.9
N=C1SC(CC(=O)Nc2ccccc2[N+](=O)[O-])C(=O)N1c1ccccc1 (configuration not stated),2.1%,-2.6%,-61.7*,-15.5
O=[N+]([O-])c1ccc(Nc2ccccc2)c2nonc12,19.7%,-5.5%,-24.1,-7.0
CCn1nc(C(=O)Nc2ccccc2C)c(Cl)c1Cl,4.3%,1.1%,4.2,-1.1
CC1(C)Oc2ccc3ccc(=O)oc3c2/C(=C/NNC(N)=O)C1=O,8.4%,5.0%,-111.5*,-35.2
CCOc1ccccc1N1CCN(Cc2ccc(OC)c(OC)c2OC)CC1,-0.6%,-7.4%,-141.0*,-38.7
Oc1c(/C=N/c2ccccn2)sc2ccccc12,?,-4.4%,0.4,8.8
C(=C\c1ccccc1)/CN1CCN(C(CCc2ccccc2)c2nnnn2-c2ccc3c(c2)OCCO3)CC1 (configuration not stated),4.2%,-6.6%,-109.6*,-12.4
Cc1ccc(CNC(=O)CSc2c3c(nc4cc(Cl)ccc24)CCCC3)o1,?,-16.1%,-76.3*,-1.4
SMILES,Nrf2 activator,Glioma ERSR ind,DRD3 antagonist,DRD3 agonist
CC1CCOC2(O1)C(=O)N(CN1CCN(c3ccccc3F)CC1)c1ccccc12 (configuration not stated),2.9%,-2.7%,-53.7*,-7.7
CC(CN1CCCCC1)OC(=O)c1ccc2c(c1)OCO2 (configuration not stated),4.9%,3.4%,-15.4,-17.8
COc1ccc(F)c(CN2CCN(CCc3ccccc3)C(CCO)C2)c1 (configuration not stated),-0.3%,-2.2%,?,-9.2
Cc1ccc(C(=O)O)cc1N=Cc1cc(Br)cc(Br)c1O,-0.9%[9.22 µM],-3.8%,-119.7*,-24.5
CCC1=NN(C(=O)C(=O)Nc2ccc(OC)cc2)C(O)(C(F)(F)F)C1 (configuration not stated),-0.4%,-1.9%,-159.5*,-36.3
NC[C@@H]1O[C@H](C23CC4CC(CC(C4)C2)C3)Cc2c1ccc(O)c2O,5.7%,-8.6%,30.8,88.4*
CN(Cc1cc(Cl)cc(Cl)c1)CC(C(=O)c1ccccc1)c1ccccc1 (configuration not stated),11.2µM*,-6.1%,-22.5,-3.6
O=C(O)c1cc(C(=O)O)c(C(=O)N(Cc2cccc(Oc3ccccc3)c2)[C@H]2CCCc3ccccc32)cc1C(=O)O,·,-2.1%,·,·
Cc1cccc(N2CCN(C(=O)CSc3nc4ccccc4nc3N3CC(C)OC(C)C3)CC2)c1C (configuration not stated),-0.1%,-4.0%,39.1,76.4*
COCCCNC(=O)CC[C@H]1O[C@@H](n2cnc3c(NC(=O)c4ccccc4)ncnc32)[C@H](O)[C@@H]1O,0.0%,-4.1%,9.5,4.8
CCN1CCCC1CNC(=O)CCNC(=O)c1cc(OC)c(OC)c(OC)c1 (configuration not stated),-0.2%,-3.0%,18.0,7.2
O=[N+]([O-])c1ccc(/C=N/Nc2ccc3ccccc3c2)o1,?,2.9%,-88.9*,-19.4
CSc1ccc(/C=N/N2CCN(Cc3ccc(Cl)cc3)CC2)cc1,0.4%,1.0%,-54.2*,-17.8
CCC(c1nnnn1-c1ccc2c(c1)OCCO2)N1CCN(c2ccccc2)CC1 (configuration not stated),-0.9%,·,67.8,4.4
O=C(Nn1c(O)c(C=C2N=c3ccccc3=N2)sc1=S)c1cccc(Cl)c1,3.2%,-0.2%,-53.1*,-21.6
O=C(CSc1c2c(nc3ccc(Cl)cc13)CCCC2)N1CCN(c2cccc(Cl)c2)CC1,26.1%,-6.0%,·,-12.4
COc1ccc2cc1Oc1cc3c(cc1OC)CC[N+](C)(C)[C@H]3Cc1ccc(cc1)Oc1c(OC)c(OC)cc3c1[C@@H](C2)[N+](C)(C)CC3,·,·,·,-6.6
COC(=O)c1ccc(Sc2nnnn2-c2ccccc2)c([N+](=O)[O-])c1,?,-18.0%,-21.2,-15.1
O=Cc1cn(CC(=O)N2CCCc3ccccc32)c2ccccc12,0.6%,-3.1%,-56.5*,-5.9
COCc1c(C(=O)NC2CCCCCC2)cnn1-c1nccc(-c2cc(C)sc2C)n1,·,-2.9%,·,·
CCN(CC)CCNC(=O)c1cc2c(=O)n(C)c3ccccc3c2n1C,29.2%,-3.9%,0.0,-4.4
CN(C)C(=O)CCC(=O)NCC1Cc2cccc(-c3ccccc3C(F)(F)F)c2O1 (configuration not stated),·,-6.2%,·,·
S=C(N/N=C/c1ccccc1Cl)Nc1ccccc1,9.8%,6.8%,-63.6*,-34.2
CCOC(=O)C1CCN(Cc2ccc(OC)c(C)c2OC)CC1,-0.4%,-6.4%,0.0,-8.3
CCNC1=C(Cl)C(=O)c2ccccc2C1=O,3.5%,2.8%,?,2.9
